# Laboratory results: ChEMBL document CHEMBL3988442, “University of Dundee, Small-Polar-MMV Screening Library” (2021)
# In all, about 66,000 compounds went through this assay and about 960 (1.5%) showed an effect of 50% or more. Only a selection was taken, and strong results are over-represented in it overall.
# Tested on: Trypanosoma brucei
# Test: Trypanosoma brucei 72 hour study
# Assay type: functional, organism-based
# Parameters: scale not given: in the data most compounds retested in dose-response had high values
structure (smiles),measurement,setting,value
Cc1cc(=O)n2nc(Oc3cc(Cl)cc(Cl)c3)sc2n1,Percent Effect,"30 µM, 30.03 µM",-23.2%
Cc1cc(=O)n2nc(Oc3ccc(F)c(F)c3)sc2n1,Percent Effect,"30 µM, 30.03 µM",-14.16%
Cc1cc(=O)n2nc(Oc3ccc(C#N)cc3Cl)sc2n1,Percent Effect,"30 µM, 30.03 µM",98.96%
Cc1cc(=O)n2nc(Oc3cccc(C(N)=O)c3)sc2n1,Percent Effect,"30 µM, 30.03 µM",-16.62%
Cc1cc(=O)n2nc(Oc3cccc(I)c3)sc2n1,Percent Effect,"30 µM, 30.03 µM",99.1%
Cc1cc(=O)n2nc(Oc3ccc(Cl)c(C)c3)sc2n1,Percent Effect,"30 µM, 30.03 µM",-32.75%
CN1CCCCCC1C(=O)N1CCN(c2ccccc2C#N)CC1 (configuration not stated),Percent Effect,"30 µM, 30.03 µM",14.65%
COc1ncccc1CNC(=O)NCc1ccco1,Percent Effect,10 µM,-3.742%
same,Percent Effect,"30.3 µM, […]",11.99%
Cc1ccc(CN2CC[C@H]3[C@H](CC(Cn4cccn4)N3C)C2)s1.O=C(O)C(F)(F)F.O=C(O)C(F)(F)F.O=C(O)C(F)(F)F (some centres not stated),Percent Effect,"30.3 µM, […]",2.612%
O=C(CC1CC1)N1CC[C@@H]2[C@H](CC1)N(Cc1cccnc1)CCS2(=O)=O.O=C(O)C(F)(F)F.O=C(O)C(F)(F)F,Percent Effect,"30.3 µM, […]",-63.96%
Cc1cccc(OC2CCN(c3ccc(C#N)cn3)CC2)n1,Percent Effect,"30.3 µM, […]",86.54%
Cc1cccc(OC2CCN(c3ncc(C#N)cc3Cl)CC2)n1,Percent Effect,"30.3 µM, […]",2.665%
Cc1cccc(OC2CCN(c3nccnc3C#N)CC2)n1,Percent Effect,"30.3 µM, […]",-52.89%
CCn1cc(NS(=O)(=O)c2ccc(Br)s2)c(C(N)=O)n1,Percent Effect,"30 µM, 30.03 µM",-24.98%
O=C(Nc1cnccn1)[C@H]1CC[C@@H]2[C@@H](CCN2Cc2ccoc2)O1.O=C(O)C(F)(F)F,Percent Effect,"30.3 µM, […]",-117.8%
COc1cc(F)ccc1N(C)Cc1ccccn1,Percent Effect,"30 µM, 30.03 µM",73.53%
COc1cc(F)ccc1N(C)Cc1ccncc1,Percent Effect,"30 µM, 30.03 µM",-66.27%
COc1cc(F)ccc1N(C)Cc1cccnc1,Percent Effect,"30 µM, 30.03 µM",-106.7%
Cc1c(-c2cccs2)nn2c(O)c3c(nc12)CN(C(=O)C1CC1)C3,Percent Effect,"30.3 µM, […]",9.41%
Cc1ccc(N2CCN(C(=O)CCc3n[nH]c(C)c3C)CC2=O)cc1,Percent Effect,"30 µM, 30.03 µM",-42.04%
CS(=O)(=O)N1C[C@@H]2CC[C@H](C1)N(Cc1ccc3nsnc3c1)C2,Percent Effect,"30 µM, 30.03 µM",-23.46%
CN(C)S(=O)(=O)N1C[C@@H]2CC[C@H](C1)N(Cc1ccc3nsnc3c1)C2,Percent Effect,"30 µM, 30.03 µM",2.112%
CC(=O)c1cc(CN2C[C@H]3CC[C@@H]2CN(S(=O)(=O)N(C)C)C3)cs1,Percent Effect,"30 µM, 30.03 µM",79.15%
CS(=O)(=O)N1C[C@@H]2CC[C@H](C1)N(Cc1ccsc1)C2,Percent Effect,"30 µM, 30.03 µM",-69.04%
CC(=O)c1cc(CN2C[C@H]3CC[C@@H]2CN(S(C)(=O)=O)C3)cs1,Percent Effect,"30 µM, 30.03 µM",91.04%
CN(C)S(=O)(=O)N1C[C@@H]2CC[C@H](C1)N(Cc1ccc(F)c(F)c1)C2,Percent Effect,"30 µM, 30.03 µM",-42.84%
CC(C)(C)C(CCO)NC(=O)Nc1ccncc1 (configuration not stated),Percent Effect,"30.3 µM, […]",-3.299%
CCOCCCNC(=O)CCCC(=O)n1nc(C)c2ccccc21,Percent Effect,"30 µM, 30.03 µM",-9.537%
COCCCNC(=O)CCn1ncc2c(Cl)cccc21,Percent Effect,"30.3 µM, […]",-21.64%
COCCCNC(=O)CCn1nc(C)c2ccccc21,Percent Effect,"30 µM, 30.03 µM",61.88%
Nc1ccc(C(=O)N2CCCC(C(=O)CCc3ccccc3)C2)cn1 (configuration not stated),Percent Effect,"30 µM, 30.03 µM",42.45%
Cn1cc(N2CC3(CCN(Cc4ccoc4)CC3)OCC2=O)cn1.O=C(O)C(F)(F)F,Percent Effect,"30 µM, 30.03 µM",-14.91%
CCOC(=O)c1n[nH]cc1-c1cncn1CCn1nc(C)c(C)c1C.Cl,Percent Effect,"30.3 µM, […]",-11.29%
Cc1ncsc1C(=O)NC1CCN(CC(N)=O)CC1,Percent Effect,"30.3 µM, […]",10.5%
Cc1ncsc1C(=O)NC1CCN(CC(=O)N(C)c2ccccc2)CC1,Percent Effect,"30 µM, 30.03 µM",32.24%
Cc1ncsc1C(=O)NC1CCN(CC(=O)NCc2ccccc2)CC1,Percent Effect,"30 µM, 30.03 µM",57.29%
CC1CCCCN1C(=O)c1coc(COc2cccc3cnccc23)n1 (configuration not stated),Percent Effect,"30.3 µM, […]",103.3%
O=C(c1coc(COc2cccc3cnccc23)n1)N1CCSCC1,Percent Effect,"30.3 µM, […]",-189.8%
O=C(c1coc(COc2cccc3cnccc23)n1)N1CCCCCC1,Percent Effect,"30.3 µM, […]",-73.19%
Cc1noc(Cl)c1CCC(=O)N1CCN(c2ccccc2)CC1,Percent Effect,"30.3 µM, […]",16.11%
Cc1noc(Cl)c1CCC(=O)N1CCN(c2ncccn2)CC1,Percent Effect,"30 µM, 30.03 µM",-22.8%
Cc1cccc(N2CCN(C(=O)CCc3c(C)noc3Cl)CC2)c1,Percent Effect,"30.3 µM, […]",55.23%
CN(CCC(O)c1ccccc1)Cc1nc(-c2ccccc2)no1 (configuration not stated),Percent Effect,"30.3 µM, […]",-13.82%
same,Percent Effect,"10 mM, 10 mM as filed; unlikely as a test dose",-49.39%
CC(C)CN1CCC2(C1)CN(S(=O)(=O)c1cn(C)cn1)C2.O=C(O)C(F)(F)F.O=C(O)C(F)(F)F,Percent Effect,"30.3 µM, […]",-13.21%
Cc1ccccc1CN1CCC(c2nn(CCN)c3nccnc23)C1 (configuration not stated),Percent Effect,"30.3 µM, […]",24.84%
COc1ccccc1CN1CCC(c2nn(CCN)c3nccnc23)C1 (configuration not stated),Percent Effect,"30.3 µM, […]",99.59%
NCCn1nc(C2CCN(Cc3ccccc3Cl)C2)c2nccnc21 (configuration not stated),Percent Effect,"30.3 µM, […]",22.22%
COCC(=O)N1C[C@@H]2CCCO[C@@H]2[C@H](N(C)Cc2ccco2)C1.O=C(O)C(F)(F)F,Percent Effect,"30 µM, 30.03 µM",-11.7%
O=C(O)C(F)(F)F.O=C1N(Cc2cccc(F)c2)CCC12CCN(c1ccccn1)CC2,Percent Effect,"30.3 µM, […]",-2.034%
CNCC[C@H]1CC(C)(C)Oc2ccc(OC)cc21,Percent Effect,"30.3 µM, […]",-16.4%
COc1ccc2c(c1)[C@@H](CCNC(C)=O)CC(C)(C)O2,Percent Effect,"30.3 µM, […]",-14.03%
CNCC[C@H]1CC(C)(C)Oc2ccc(OCC3CC3)cc21,Percent Effect,"30.3 µM, […]",86.36%
Cc1nc(N(C)C)nc(N2CCC3(CC2)CNC(=O)O3)c1C,Percent Effect,"30 µM, 30.03 µM",-29.71%
CN(C)c1nc2c(c(N3CCC4(CC3)CNC(=O)C4)n1)CCCC2,Percent Effect,"30 µM, 30.03 µM",23.78%
CN(C)c1nc2c(c(N3CCCC4(CC3)CNC(=O)O4)n1)CCCC2 (configuration not stated),Percent Effect,"30 µM, 30.03 µM",52.4%
CN(C)S(=O)(=O)N1C[C@@H](OCc2cccnc2)[C@H]2OCCC[C@H]21.O=C(O)C(F)(F)F,Percent Effect,"30 µM, 30.03 µM",-11.52%
CN(Cc1cccc(OC(F)F)c1)Cc1nc2c(cnn2C)c(=O)[nH]1,Percent Effect,"30.3 µM, […]",-25.39%
CN(CCS(=O)(=O)c1cc(Cl)ccc1Cl)CC(N)=O,Percent Effect,"30 µM, 30.03 µM",-15.71%
CN(CCS(=O)(=O)c1cc(Cl)ccc1Cl)CC(=O)Nc1ccc(F)cc1,Percent Effect,"30 µM, 30.03 µM",64.98%
CN(CCS(=O)(=O)c1cc(Cl)ccc1Cl)CC(=O)Nc1cccc(F)c1,Percent Effect,"30 µM, 30.03 µM",-17.26%
CC(=O)NC[C@]1(O)CCN(C(=O)c2ccc3c(c2)OCO3)C[C@H]1O,Percent Effect,"30.3 µM, […]",-26.03%
c1cc2cc[nH]c2c(CC2CN(Cc3cscn3)C2)n1,Percent Effect,"30.3 µM, […]",-15.51%
Cc1cnc(N2CCOCC3(CCN(c4ccccn4)C3)C2)nc1.O=C(O)C(F)(F)F.O=C(O)C(F)(F)F (configuration not stated),Percent Effect,"30 µM, 30.03 µM",-35.16%
CC(=O)NCC(=O)N1CCC2(CC1)C(=O)N(CC1CC1)c1ccccc12,Percent Effect,"30.3 µM, […]",-5.541%
CN(C)[C@H]1CCCCN(C(=O)c2cccc(-c3cccc(F)c3)c2)C1,Percent Effect,"30 µM, 30.03 µM",59.87%
CN(C)C1CCCN(C(=O)c2cccc(-c3ncc[nH]3)c2)CC1 (configuration not stated),Percent Effect,"30 µM, 30.03 µM",-3.463%
CN(C)[C@H]1CCCCN(C(=O)c2cccc(N3CCS(=O)(=O)CC3)c2)C1,Percent Effect,"30 µM, 30.03 µM",11.69%
COCc1nc2cc(NCc3ccc(C)o3)ccc2o1,Percent Effect,"30 µM, 30.03 µM",13.96%
CCC(C)CNc1ccc2oc(COC)nc2c1 (configuration not stated),Percent Effect,"30 µM, 30.03 µM",94.42%
COCc1nc2cc(NCc3ccncc3)ccc2o1,Percent Effect,"30 µM, 30.03 µM",16.85%
Cc1cccc(C(=O)N2CCN(CCC(C)C)CC2)n1,Percent Effect,"30.3 µM, […]",-20.29%
CCCN1Cc2nc(N3CCCC3)ncc2C1=O,Percent Effect,"30 µM, 30.03 µM",35.2%
c1ccc(-c2nnc3ccc(N4CCC5(CCOC5)C4)nn23)cc1 (configuration not stated),Percent Effect,"30 µM, 30.03 µM",81.34%
Cc1nnc2ccc(N3CCC4(CCOC4)C3)nn12 (configuration not stated),Percent Effect,"30 µM, 30.03 µM",-17.43%
FC(F)c1nnc2ccc(N3CCC4(CCOC4)C3)nn12 (configuration not stated),Percent Effect,"30 µM, 30.03 µM",-51.53%
c1cc(-c2n[nH]cc2-c2ccnc(N3CCCCCC3)n2)ccn1,Percent Effect,"30.3 µM, […]",36.75%
Cc1nc(-c2ccccc2F)sc1C(=O)N1CCN(C)CC1,Percent Effect,"30 µM, 30.03 µM",37.21%
CCOC(=O)N1CCN(C(=O)c2sc(-c3ccccc3F)nc2C)CC1,Percent Effect,"30 µM, 30.03 µM",51.23%
CC(=O)N1CCN(C(=O)c2sc(-c3ccccc3F)nc2C)CC1,Percent Effect,"30 µM, 30.03 µM",-46.44%
CC(=O)N1CCO[C@H]2[C@H](OCCCn3cccn3)CC[C@@H]21.O=C(O)C(F)(F)F,Percent Effect,"30.3 µM, […]",-5.128%
COc1cccc(CN(Cc2ccco2)Cc2cnc(C)n2C)c1.O=C(O)CC(O)(CC(=O)O)C(=O)O,Percent Effect,"30.3 µM, […]",15.04%
CN1C[C@@H](C(=O)N(C)C)[C@@]2(CCc3ccccc3C(=O)N2)C1.Cl,Percent Effect,"30.3 µM, […]",-15.68%
CNc1nc(C)c(C(=O)N2CCCCC2CN2CCCCCC2)s1 (configuration not stated),Percent Effect,"30 µM, 30.03 µM",17.59%
O=C(O)C(F)(F)F.O=C(O)C(F)(F)F.O=C(c1n[nH]c2c1CN(C1CCOC1)CC2)N1CCOCC1 (configuration not stated),Percent Effect,"30.3 µM, […]",0.9809%
CN(C)CCN1C(=O)CCCC12CCCN(C(=O)c1ccncc1)C2.O=C(O)C(F)(F)F.O=C(O)C(F)(F)F (configuration not stated),Percent Effect,"30.3 µM, […]",-7.261%
CN(C)CCN1C(=O)CCC12CCN(C(=O)c1cccnc1)CC2.O=C(O)C(F)(F)F.O=C(O)C(F)(F)F,Percent Effect,"30.3 µM, […]",75.6%
CN(C)CCN1C(=O)CCC12CCCN(C(=O)c1cccnc1)CC2.O=C(O)C(F)(F)F.O=C(O)C(F)(F)F (configuration not stated),Percent Effect,"30.3 µM, […]",-25.41%
O=C(O)C(F)(F)F.c1coc(CN2CCO[C@H]3[C@H](OCC4CCCC4)CC[C@@H]32)c1,Percent Effect,"30.3 µM, […]",1.448%
Cc1csc(N2CCN(CC(=O)N3CCNC3=O)CC2C)n1 (configuration not stated),Percent Effect,10 µM,-102.2%
CC(C)NC(=O)c1ccc2c(c1)nc1n2CCN(C(C)C)C1,Percent Effect,"30 µM, 30.03 µM",-14.37%
CC(C)NC(=O)c1ccc2c(c1)nc1n2CCN(c2ccccc2)C1,Percent Effect,"30 µM, 30.03 µM",50.34%
CC(C)NC(=O)c1ccc2c(c1)nc1n2CCN(Cc2ccco2)C1,Percent Effect,"30 µM, 30.03 µM",-8.027%
CCCN1CCC(NC(=O)Nc2ccc(OC)c(OC)c2)CC1,Percent Effect,"30.3 µM, […]",-0.7678%
CN(C)[C@@H]1CN(Cc2ccc(O)cc2)C[C@H]1c1cn(C)c2ccccc12.Cl,Percent Effect,"30.3 µM, […]",10.26%
Cc1sc2c(C3CCCNC3)nc(Nc3cccc(F)c3)n2c1C.Cl (configuration not stated),Percent Effect,"30.3 µM, […]",100.1%
